# According to ChEMBL document CHEMBL3988442, “University of Dundee, Small-Polar-MMV Screening Library” (2021):
# Target: T1, Aspartate--tRNA(Asp/Asn) ligase (Mycobacterium tuberculosis (strain ATCC 25618 / H37Rv)) (UniProt P9WFW3)
# T1 sequence (whole entry): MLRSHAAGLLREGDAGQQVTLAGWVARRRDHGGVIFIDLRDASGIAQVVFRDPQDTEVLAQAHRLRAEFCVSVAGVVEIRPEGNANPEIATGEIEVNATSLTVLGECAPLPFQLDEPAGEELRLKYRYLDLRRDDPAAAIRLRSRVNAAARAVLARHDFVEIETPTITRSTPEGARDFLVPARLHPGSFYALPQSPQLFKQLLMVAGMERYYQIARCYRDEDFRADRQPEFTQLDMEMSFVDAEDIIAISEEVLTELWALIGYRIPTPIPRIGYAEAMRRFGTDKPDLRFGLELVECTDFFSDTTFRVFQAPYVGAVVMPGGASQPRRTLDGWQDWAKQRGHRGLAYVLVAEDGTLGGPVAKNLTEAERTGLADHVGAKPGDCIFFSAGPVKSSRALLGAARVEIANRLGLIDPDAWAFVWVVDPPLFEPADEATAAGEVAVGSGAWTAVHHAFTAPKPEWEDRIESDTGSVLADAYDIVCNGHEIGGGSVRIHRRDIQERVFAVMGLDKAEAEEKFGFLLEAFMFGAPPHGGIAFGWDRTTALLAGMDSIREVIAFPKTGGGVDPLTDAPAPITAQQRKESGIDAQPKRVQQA
# Assay: Assay for Asp RNA synthetase-1 from Mycobacterium tuberculosis
# Type: functional
# Parameters: scale not given: in the data most compounds retested in dose-response had high values
# Conditions: 30 µM
row,SMILES,Percent Effect
1,c1ccc(COC2CCN(c3cncc(-n4cccn4)n3)CC2)cc1,-3.76%
2,Cc1cnn(CC2CCCN2C(=O)c2cc3ccccc3[nH]2)c1 (centres undefined),1.27%
3,COC(CNC(=O)N1CCC(n2cncn2)CC1)c1ccccc1 (centres undefined),-3.54%
4,COc1ccc(-c2nc(CN3CCN(CCO)CC3)co2)cc1,-0.607%
5,Cn1cc(Br)c(=O)c(NS(=O)(=O)c2cc(F)ccc2Cl)c1,-1.26%
6,CN1C(=O)C[C@@H]2[C@@H]1CCN2S(=O)(=O)Cc1ccccc1,-2.58%
7,CC(C)(C)NC(=O)C1CSCN1S(=O)(=O)c1cccc(F)c1 (centres undefined),10.2%
8,Cc1cc(C(=O)NCC2COCc3c(C)nnn3C2)no1 (centres undefined),2.38%
9,CC(C)c1n[nH]c(C2CN(C(=O)C3=COCC3)CCO2)n1 (centres undefined),-3.88%
10,O=C(c1ccc(=O)[nH]n1)N1CC(c2nc(Cc3ccccc3)no2)C1,-0.546%
11,CCOc1ccc(S(=O)(=O)NCc2cccnc2N(C)C)cc1,1.46%
12,CCOCCNc1nc(C2CCCC2)nc2c1cnn2C,5.12%
13,Cc1noc(C)c1C(=O)N1CC[C@H]2C[C@@H](c3nccs3)O[C@@H]2C1,3.92%
14,Cc1nc(-c2ccccc2)sc1C(=O)NCCNc1ncccn1,-2.89%
15,CN1CCC(NC(=O)NCCNc2ccccn2)CC1,0.524%
16,Cc1cnn(CCNCc2csc(-c3cccs3)n2)c1,-6.55%
17,COc1ccc(OCCN(C)C(=O)NC(C)c2nncn2C)cc1 (centres undefined),-1.96%
18,Cc1ncsc1C(=O)NCCn1nc2ccccn2c1=O,-1.86%
19,CCc1cnc(N2CC3(CCN(C(=O)c4ccoc4)C3)C2)nc1,-4.49%
